Only some compounds are listed: those with a hit (about 7.5% of all), similar ones and a draw of the others.
KinaseGlo FLuc: counter-screen: inhibitors of Kinase-Glo firefly luciferase. Kinase-Glo luciferase, ATP luminescence, 8 min. 0.28% of 200,000 active. Q27757. Potency, µM (doses to about 38.3 µM), without a hit: at the highest dose activity change, negative = inhibition, actives largely listed as inhibitors; note: % is set by controls: 0 for no effect and ±100 for the full control effect; nearly all actives have a fitted effect of over 60% in size
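Light output from Kinase-Glo luciferase with luciferin and 10 uM ATP in 50 mM imidazole pH 7.2, KCl, MgCl2, Tween 20, BSA; compound pin-delivered, 8-min ambient incubation, then luminescence read.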
FLuc counter: inhibits or activates purified firefly luciferase, miR-21 counter-screen. P08659. purified FLuc, Km substrates, luminescence inhibition. Potency, µM (doses to about 57.5 µM), without a hit: at the top dose activity change, negative = inhibition, usual class: inhibitors. 6.9% of 360,000 active. AID 588342;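 note: plate controls were vehicle for no effect and reference inhibitor for full effect; nearly all actives have a fitted effect of over 55% in size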
Target sequence (P08659 whole entry, looked up): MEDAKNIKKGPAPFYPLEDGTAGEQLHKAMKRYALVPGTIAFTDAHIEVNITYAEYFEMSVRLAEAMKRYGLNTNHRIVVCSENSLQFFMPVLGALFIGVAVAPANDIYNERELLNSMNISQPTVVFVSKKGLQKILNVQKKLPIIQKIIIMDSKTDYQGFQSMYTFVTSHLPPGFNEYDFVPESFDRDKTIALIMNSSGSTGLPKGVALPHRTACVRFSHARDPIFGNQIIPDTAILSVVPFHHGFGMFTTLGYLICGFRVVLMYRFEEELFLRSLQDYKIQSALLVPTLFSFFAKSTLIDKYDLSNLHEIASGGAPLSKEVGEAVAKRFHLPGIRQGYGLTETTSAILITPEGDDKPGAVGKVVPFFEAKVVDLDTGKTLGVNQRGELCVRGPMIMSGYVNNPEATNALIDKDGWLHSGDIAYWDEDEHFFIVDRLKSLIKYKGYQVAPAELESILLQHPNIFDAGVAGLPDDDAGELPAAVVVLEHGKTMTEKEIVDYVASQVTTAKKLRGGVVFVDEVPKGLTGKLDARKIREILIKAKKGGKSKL
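Biochemical qHTS of compounds, final roughly 60 µM downward over six points, against 10 nM purified firefly luciferase using Km concentrations of substrates (10 uM D-luciferin, 10 uM ATP) in Tris acetate pH 7.5 buffer; luminescence output.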
ELG1 genotoxic: genotoxicity induction in ELG1-luciferase HEK293T cells | HEK293T ELG1-luciferase reporter, luminescence, 16 h | Potency, µM (doses to about 46 µM), without a hit: at the top dose activity change, positive = activation, actives largely listed as activators | 1.3% of 330,000 active | AID 504466; note: % of control where 0% means no effect; nearly all actives have a fitted effect of over 60% in size
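16 hr compound incubation (37 °C, 5% CO2) of HEK293T cells carrying luciferase-tagged ELG1; luciferase then measured by ONE-Glo luminescence after 30 min at RT.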
SMN2 splice up: increases expression of the SMN2 splice variant; 2.8% of 210,000 active; Potency, µM (top dose mostly 46.1 µM), for the others: top-dose activity change, positive = activation, most hits filed as activators; AID 1458; HEK293 SMN2-luciferase splicing reporter, luminescence, 30-36 h; note: % of control where 0% means no effect; nearly all actives have a fitted effect of over 55% in size
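HEK293 cells carry an SMN2 […]–luciferase reporter in which exon 7 inclusion puts luciferase in frame. Cells were plated 10-12 h before compound addition, then incubated 30-36 h at 37C. ONE-Glo luminescence was read; sodium butyrate at 4.5 mM final served as control.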
NPC1 prom act: NPC1 promoter activation; Huh7 NPC1 promoter luciferase reporter, 24 h; Potency, µM (series often up to 9.22 µM), inactives show at the highest dose activation, usual class: activators; 2.4% of 320,000 active; note: % of control where 0% means no effect; nearly all actives have a fitted effect of over 60% in size
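Quantitative HTS used a cell-based reporter: Huh7 cells stably bearing the NPC1 promoter upstream of luciferase were treated with compounds for 24 h, and promoter activation was read as luminescence.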
Rab9 prom act: activates the Rab9 promoter | Huh7 Rab9 promoter-luciferase reporter, luminescence, 24 h | Potency, µM (titrated, usually from 9.22 µM), for the others: at the highest dose activation, negative = inhibition, most hits filed as activators | 2.8% of 320,000 active | AID 485297; note: % of control where 0% means no effect; nearly all actives have a fitted effect of over 60% in size
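Using Huh7 cells stably transfected with Rab9 promoter–luciferase, compounds were incubated 24 h at 37 °C, 5% CO2; luciferase luminescence was read 10 min after reagent addition.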
* marks the source's active call; other numbers are inactive results. Calls come from the whole dose curve; as a rule, active = well fitted curve in the direction sought with a large enough effect; inconclusive = small, poorly fitted or top-dose-only effect, or another doubt; inactive = no such curve, though single readings can be large; an effect the other way counts as inactive or inconclusive. Potency is the fitted concentration of half-maximal effect.

How did Clc1ccc(C2=NN=C3COc4ccccc4N3C2)cc1 do in these assays?
KinaseGlo FLuc: 0.7%; FLuc counter: -17.7%; ELG1 genotoxic: -4.1%; SMN2 splice up: -19.8%; NPC1 prom act: -0.5%; Rab9 prom act: -2.6%

Results for COc1ccc(N/N=C/c2c(C(=O)O)ccc3ccccc23)cc1 ?
FLuc counter: 9.53µM*; ELG1 genotoxic: 5.9%; NPC1 prom act: -38.4%; Rab9 prom act: -38.1%

How did Oc1cc2ccccc2cc1-c1n[nH]c(=S)o1 do in these assays?
KinaseGlo FLuc: -4.1%; FLuc counter: inconclusive; ELG1 genotoxic: 7.6%; SMN2 splice up: 5.5%; NPC1 prom act: 2.0%; Rab9 prom act: 13.8%

Results for Cc1cc(NC(=O)Nc2ccccc2F)ccc1Br ?
FLuc counter: 2.39µM*; ELG1 genotoxic: inconclusive; NPC1 prom act: 1.41µM*; Rab9 prom act: 1.26µM*

How did COc1ccccc1NS(=O)(=O)c1ccc(C(=O)N2CCN(c3ccccn3)CC2)cc1 do in these assays?
ELG1 genotoxic: -5.1%

How did CCN(Cc1ccncc1)C(=O)c1ccc(Br)o1 do in these assays?
FLuc counter: 0.8%; ELG1 genotoxic: 0.4%; NPC1 prom act: 1.2%; Rab9 prom act: 0.0%

Results for COC(=O)c1ccc(NC(=O)CSCC(=O)OCC(=O)c2ccc(Br)cc2)cc1 ?
KinaseGlo FLuc: -2.2%; FLuc counter: 12µM*; ELG1 genotoxic: -0.2%; SMN2 splice up: -10.5%; NPC1 prom act: -3.0%; Rab9 prom act: 1.2%

Results for COc1ccc(N2Cc3ccc(OC)c(OC)c3C2=O)cc1 ?
FLuc counter: 4.78µM*; ELG1 genotoxic: 10.3µM*; NPC1 prom act: 2µM*; Rab9 prom act: inconclusive

Results for O=[N+]([O-])c1ccccc1S(=O)(=O)Nc1ccn(Cc2c(F)cccc2Cl)n1 ?
FLuc counter: -2.1%; ELG1 genotoxic: -0.4%; NPC1 prom act: -8.0%; Rab9 prom act: -1.1%

What do the screens show for `Cc1ccc(C2c3c(oc4ccccc4c3=O)C(=O)N2CCCN2CCOCC2)o1` (centres undefined)?
KinaseGlo FLuc: -3.4%; FLuc counter: 2.8%; ELG1 genotoxic: 6.7%; SMN2 splice up: 7.08µM*; NPC1 prom act: 1.6%; Rab9 prom act: 0.7%

What do the screens show for `Cc1ccc(C)c(C2=NNC(=NCc3ccccc3)SC2)c1`?
KinaseGlo FLuc: 2.3%; FLuc counter: -14.8%; ELG1 genotoxic: -9.8%; SMN2 splice up: -2.7%; NPC1 prom act: 11.3%; Rab9 prom act: 1.0%

How did Cc1ccc(OCc2nc(-c3cccs3)no2)c([N+](=O)[O-])c1 do in these assays?
KinaseGlo FLuc: -8.6%; FLuc counter: 0.757µM*; ELG1 genotoxic: inconclusive; SMN2 splice up: 2.82µM*; NPC1 prom act: 0.398µM*; Rab9 prom act: 0.251µM*

How did Cc1ccnc(NC(=O)Nc2cccc(F)c2)n1 do in these assays?
KinaseGlo FLuc: -10.1%; FLuc counter: 7.57µM*; ELG1 genotoxic: inconclusive; SMN2 splice up: 11.2µM*; NPC1 prom act: 2.24µM*; Rab9 prom act: 1.12µM*

Results for CCc1ccccc1NC(=O)C1CCN(c2nn3c(=O)cc(C)nc3s2)CC1 ?
FLuc counter: -7.0%; SMN2 splice up: 8.7%

How did O=C(O)c1ccccc1NS(=O)(=O)c1ccc(NNC(=S)Nc2ccc(OC(F)F)cc2)c([N+](=O)[O-])c1 do in these assays?
KinaseGlo FLuc: inconclusive; FLuc counter: 19µM*; ELG1 genotoxic: 0.0%; SMN2 splice up: -24.3%; NPC1 prom act: -3.5%; Rab9 prom act: -3.4%

How did O=C(NC1CCCCC1)c1n[nH]c2c1CC(c1ccccc1)CC2 (centres undefined) do in these assays?
FLuc counter: 3.01µM*; ELG1 genotoxic: inconclusive; NPC1 prom act: 2.24µM*; Rab9 prom act: 1.78µM*

How did Cc1ccc(NC2=C(CC(=O)O)C(c3ccc(F)cc3)N(c3ccc(C)cc3)C2=O)cc1 (centres undefined) do in these assays?
FLuc counter: inconclusive; SMN2 splice up: 23.1%

How did Cc1cccc(NC(=O)c2cc(S(=O)(=O)NCCc3ccccc3)ccc2F)c1C do in these assays?
FLuc counter: 4.6%

What do the screens show for `CCC/C=N/Nc1nnc(Cc2ccc(OC)c(OC)c2)c(=O)[nH]1`?
FLuc counter: -2.5%; ELG1 genotoxic: -1.5%; NPC1 prom act: 0.0%; Rab9 prom act: 1.0%

What do the screens show for `COc1ccccc1-c1nnc(Nc2nc3c(OC)cccc3s2)o1`?
KinaseGlo FLuc: -8.0%; FLuc counter: 2.69µM*; ELG1 genotoxic: 14.5%; SMN2 splice up: -13.5%; NPC1 prom act: -4.6%; Rab9 prom act: 2.8%

Results for Cc1ccc(C(=O)Nc2ccc(NC(=O)c3ccco3)c(C)c2)cc1 ?
FLuc counter: 5.36µM*; ELG1 genotoxic: inconclusive; NPC1 prom act: 20.8%; Rab9 prom act: 29.6%

How did Nc1ccc2oc3ncccc3c(=O)c2c1 do in these assays?
KinaseGlo FLuc: -3.0%; FLuc counter: -17.9%; ELG1 genotoxic: inconclusive; SMN2 splice up: 24.7%; NPC1 prom act: 9.7%; Rab9 prom act: 11.6%

How did CCN(C(=O)CN1C(=O)S/C(=C\c2cccc(OC)c2)C1=O)C1CCS(=O)(=O)C1 (centres undefined) do in these assays?
FLuc counter: inconclusive; ELG1 genotoxic: 3.5%; NPC1 prom act: -16.4%; Rab9 prom act: 1.8%

What do the screens show for `COc1ccc(N=Nc2ccc(N)nc2N)cc1`?
FLuc counter: 2.39µM*; ELG1 genotoxic: 9.2µM*; NPC1 prom act: 1µM*; Rab9 prom act: 2.51µM*

Results for O=S(=O)(c1ccc2c(c1)CCN2)N1CCCC1 ?
FLuc counter: -1.2%; ELG1 genotoxic: 4.4%; NPC1 prom act: -2.8%; Rab9 prom act: -0.5%

What do the screens show for `COc1ccc2c(c1)OC[C@H]1[C@H]2N2C(=O)CNC(=O)[C@@]2(C)[C@H]1c1ccccc1`?
ELG1 genotoxic: 0.0%

How did CSc1cccc(NC(=O)c2ccccn2)c1 do in these assays?
KinaseGlo FLuc: -10.9%; FLuc counter: 10.7µM*; ELG1 genotoxic: inconclusive; SMN2 splice up: inconclusive; NPC1 prom act: inconclusive; Rab9 prom act: 3.98µM*

Results for O=C(Nc1cccc(NC(=O)c2cccs2)c1)c1ccco1 ?
KinaseGlo FLuc: 0.3%; FLuc counter: inconclusive; ELG1 genotoxic: -0.2%; SMN2 splice up: inconclusive; NPC1 prom act: 8.8%; Rab9 prom act: -0.7%

What do the screens show for `CC(C)Cc1cc(C(=O)Nc2cccc(O)c2)no1`?
FLuc counter: 0.675µM*; ELG1 genotoxic: inconclusive; NPC1 prom act: inconclusive; Rab9 prom act: inconclusive
